Measurements reported in PubChem BioAssay (NCATS).
Where “and” joins values, the source holds several entries; their conditions need not be identical. Equal entries are not always repeated. Records with an inconclusive call do not appear. Values without a mark were called inactive. Calls of active or inactive are those of the source. The call rests on the fitted dose curve; in most records, active means well fitted cell-killing curve with a large enough effect; inconclusive means small, poorly fitted or top-dose-only effect, or effect the other way; inactive means no such curve, though single readings can be large or run the other way.

Assay: Viability qHTS for spleen associated tyrosine kinase inhibitor (SYKi) drug resistant MV4-11 cells (AID 1963824); further: nearly all actives have a fitted effect of over 35% in size
Conditions: SYKi-resistant MV4-11 viability, CellTiter-Glo, 72 h; series mostly up to 45 µM; viability, % of control: at the top concentration
Text: Department of Medicine, Hematology/Oncology
University Hospital Frankfurt, Germany.
Trials have shown promising clinical activity of the selective SYK inhibitor entospletinib in patients with high expressing HOXA9/MEIS1 acute leukemias. As the development of resistance mechanisms is a common problem in the use of targeted drugs, we performed a chemical library screen to identify drug sensitivities in SYK inhibitor resistant AML cells. […] Glucocorticoids are potent immunosuppressants which work in part by inhibiting the transcription of cytokine genes.
Described herein is a viability screen to look for activity in the SYK inhibitor drug resistant cell line against four NCATS compound libraries (MIPE 5.0, NPC, NPACT, and Kinase) totaling 11372 compounds. Active hits were reacquired for confirmation and further secondary assay testing.
SEQUENCE No. (e.g., 1, 2, 3, etc.); […] (e.g., Cells, Incubation, Reagent, etc.); VALUE; DESCRIPTION.
1; Media; 2uL; white, solid-bottom Corning assay plate.
2; Compounds; 23nL; Echo acoustic dispenser.
3; Cell; 5uL; 500 cells per well.
4: Incubation; 72hr; 37 C, 5% CO2, 95% humidity.
5; Reagent; 3uL; CellTiter-Glo reagent (Promega).
6; Incubation; 10min; room temperature.
7; Detection; Luminescence; ViewLux plate reader (PerkinElmer).
NOTES (numbers refer to Sequence numbers above
1. Quantitative high-throughput screening (qHTS) of small molecule compounds was conducted on drug resistant SYKi MV4-11 cell line.
2. Twenty-three nanoliter of small molecule compounds were added to each assay plates using the Echo acoustic dispenser (Beckman Coulter).
3. Cells were seeded into the assay plates at a final density of 500 cells in 5uL of media per well using the Multidrop Combi dispenser.
4. Plates were covered with stainless steel gasketed lids and incubated for 72 hours at standard cell culture conditions.
5. Viability was assessed by adding 3uL of CellTiter-Glo detection reagent (Promega).
6. Plates were covered with gasket lids and incubated for 10 minutes at room temperature.
7. Luminescence was measured on a ViewLux plate reader (PerkinElmer).
Potency means the concentration at half of the fitted maximal effect.

SMILES	viability, % of control	Potency
CC(C)=CCC[C@](C)(O)[C@H]1CC[C@]2(C)[C@@H]1[C@H](O)CC1[C@@]3(C)CC[C@H](O)C(C)(C)[C@@H]3[C@@H](O[C@@H]3O[C@H](CO)[C@@H](O)[C@H](O)[C@H]3O[C@@H]3O[C@H](CO)[C@@H](O)[C@H](O)[C@H]3O)C[C@]12C (stereo not given in full)	87.7% [at 17.3 µM]	–
O=C(O)/C=C/c1ccc(O[C@@H]2O[C@H](CO)[C@@H](O)[C@H](O)[C@H]2O)cc1	109%	–
CC1(CO)CC2C(O)C3=C(CC(C)(O)C2C1)C(=O)OC3 (stereo not given)	105%	–
CCCCC(CC)CN=C(N)NC(N)=NCCCCCCN=C(N)NC(N)=NCC(CC)CCCC (stereo not given)	–	2.66 µM (active)
CC[N+]1(CC)CCC(=C(c2ccccc2)c2ccccc2)C1C (stereo not given)	–	8.2 µM (active)
Cc1ccccc1C(C(=O)NC1CCCCC1)N(C(=O)Cn1ccnc1C)c1cccc(F)c1 (stereo not given)	–	9.34 µM (active)
Cn1nc(-c2ccc(C(F)(F)F)cc2)nc2c(=O)n(C)c(=O)nc1-2	–	4.11 µM (active)
COc1cc2c(Nc3ccc(Cl)c(Cl)c3F)ncnc2cc1OCC1C[C@@H]2CN(C)C[C@@H]2C1 (stereo not given in full)	–	2.31 µM (active) and 2.95 µM (active)
Clc1cc2c(NC3CCCC3)nnc(-c3ccncc3)c2cc1Cl	–	13.2 µM (active)
CC(=O)O[C@H]1[C@H](Oc2ccccc2COC(=O)C2(O)C=CCCC2=O)O[C@H](CO)[C@@H](O)[C@@H]1O (stereo not given in full)	68.7% [at 17.3 µM]	–
COc1cc(OC)c(NC(=O)c2ccc(Cc3cc4c(cc3C)C(C)(C)CCC4(C)C)o2)c(OC)c1	–	11.6 µM (active)
CC(C)C[C@@H](C(=O)N[C@@H](Cc1ccc(OCc2ccccc2)cc1)C(=O)NC(C)(C)C)N(C)Cc1ccc(C(C)(C)C)cc1	–	3.66 µM (active)
NC1CCCN(c2c(/C=C3\SC(=O)NC3=O)cccc2-c2ccccc2)C1 (stereo not given)	–	8.2 µM (active) and 13.2 µM (active)
Nc1ccc(O)cc1	62.1%	–
CC[C@@]1(O)C[C@H](O[C@H]2C[C@H](N(C)C)[C@H](O[C@H]3C[C@H](O)[C@H](O[C@H]4CCC(=O)[C@H](C)O4)[C@H](C)O3)[C@H](C)O2)c2c(cc3c(c2O)C(=O)c2c(O)cccc2C3=O)[C@@H]1C(=O)OC	–	1.32 µM (active)
CC1CCC2(C(=O)OC3OC(COC4OC(CO)C(O)C(O)C4O)C(O)C(O)C3O)CCC3(C)C(=CCC4C5(C)CCC(O)C(C)(C(=O)O)C5CCC43C)C2C1(C)O (stereo not given)	98.8% [at 9.25 µM]	–
Nc1nc(NCC2CCC(CNS(=O)(=O)c3cccc4ccccc34)CC2)nc2ccccc12 (stereo not given)	–	2.31 µM (active)
Cc1ccccc1NC(=O)Nc1ccc(CC(=O)N(C)[C@@H](CC(C)C)C(=O)NCC[C@H](NC(=O)[C@@H]2CCCN2S(=O)(=O)c2cc(Cl)cc(Cl)c2)C(=O)O)cc1	93.9% [at 17.3 µM]	–
O=C(O)c1ccccc1NCCc1ccccc1	54.8%	–
Cc1cccc(-c2[nH]c(C(C)(C)C)nc2-c2ccc3c(c2)OCO3)n1	–	1.46 µM (active) and 2.09 µM (active)

SMILES	viability, % of control	Potency
C=C1CC[C@@H]2[C@](C)(CO)[C@H](O)CC[C@@]2(C)[C@@H]1CC(O)C1=CCOC1=O (stereo not given in full)	–	4.53 µM (active)
C=CC1C(O[C@@H]2O[C@H](CO)[C@@H](O)[C@H](O)[C@H]2O)OC=C(C(=O)OC)C1Cc1nccc2c1[nH]c1ccccc12 (stereo not given in full)	–	3.99 µM (active)
CCN(CC)CCNC(C(=O)OCCC(C)C)c1ccccc1 (stereo not given)	90.8%	–
COc1cccc2c1C(=O)c1c(O)c3c(c(O)c1C2=O)C[C@@](O)(C(=O)CO)C[C@@H]3O[C@H]1C[C@H](N)[C@H](O)[C@H](C)O1	–	0.299 µM (active)
CNC(=S)NS(=O)(=O)c1cc(CCNC(=O)c2cc(Cl)ccc2OC)ccc1OC	83.2%	–
CC(C)n1cnc2c(NCCc3ccc(O)cc3)nc(-c3csc4ccccc34)nc21	–	14.8 µM (active)
O=C1c2ccccc2CCc2ccccc21	98.3%	–
O=C1CC[C@H](C(=O)N2CCCCC2)N1	103%	–
CCN(CC)S(=O)(=O)c1ccc(C(=O)O)cc1	96.6%	–
C[C@@H]1C[C@@H](O)[C@@]23CO[C@@H](O)[C@@H]2CCC[C@@H]3[C@@]12C[C@@H](c1ccoc1)OC2=O	92.2%	–
C[N+]1(CC2COC(c3ccccc3)(c3ccccc3)O2)CCCCC1 (stereo not given)	–	10 µM (active)
C=C(CCC1=C(C)[C@H]2[C@H](CC3[C@@H]4CC=C5C[C@@H](O)C[C@@H](O)[C@]5(C)C4[C@H](O)C[C@@]32C)O1)CO[C@@H]1O[C@H](CO)[C@@H](O)[C@H](O)[C@H]1O (stereo not given in full)	–	0.485 µM (active)
C/C=C(/COC(=O)/C(C)=C/C)C(=O)OC/C=C/c1ccc(OC)cc1	–	12.8 µM (active)
CC1=C(CC/C(C)=C/C(=O)O)[C@@]2(C)CCCC(C)(C)C2CC1=O (stereo not given in full)	72.2%	–
NC(=O)CC[C@@H](N)C(=O)O	87.8%	–
COc1cc(/C=C/C(=O)OC[C@H]2O[C@H](O[C@]3(CO)O[C@H](CO)[C@@H](O)[C@@H]3O)[C@H](O)[C@@H](O)[C@@H]2O)cc(OC)c1O	103% [at 17.3 µM]	–
C=CC1(C)CC(OC(=O)C(=C)C(O)COC(C)=O)C(C(=C)C(=O)OC)C(O)C1C(=C)CO (stereo not given)	–	10 µM (active)
CN(C)C(=S)SC(=S)N(C)C	–	1.68 µM (active)
Cn1cncc1[C@@](N)(c1ccc(Cl)cc1)c1ccc2c(c1)c(-c1cccc(Cl)c1)cc(=O)n2C	–	2.35 µM (active)
CC(C)(O)c1ccn2c(-c3ccc(F)c(-c4ccc(F)cc4C#N)c3)cnc2c1F	–	8.2 µM (active)
